# In PubChem BioAssay (EPA / NIEHS):
# Records with an inconclusive call do not appear. The source made the active and inactive calls. Rule for the calls: active = hit-call score of the fitted dose curve at least 0.9, where 1 is the maximum; inconclusive = response in the unintended direction; inactive = score below 0.9.
# Assay: ACEA_ER_80hr: ACEA Biosciences xCELLigence Real-Time Cell Analysis on Estrogen Receptor Agonism for Proliferation (AID 2282667)
# Settings: T47D proliferation, impedance (xCELLigence), 80 h
# Description: ACEA_ER is a cell-based, single-readout assay that uses T47D, a human breast cell line, with measurements taken at 80 hours after chemical dosing in a 96-well plate, although TO2 (mc0.srcf) used a 384-well plate. Differences in plate size can be ignored given data normalization.ACEA_ER_80hr is one of two assay component(s) measured or calculated from the ACEA_ER assay. It is designed to make measurements of real-time cell-growth kinetics, a form of growth reporter, as detected with electrical impedance signals by Real-Time Cell Electrode Sensor (RT-CES) technology.Data from the assay component ACEA_ER_80hr was analyzed into 1 assay endpoint. This assay endpoint, ACEA_ER_80hr_Positive, was analyzed in the positive analysis fitting direction relative to DMSO as the negative control and baseline of activity. Using a type of growth reporter, measures of the cells for gain-of-signal activity can be used to understand the signaling at the pathway-level as they relate to the gene ESR1. Furthermore, this assay endpoint can be referred to as a primary readout, because this assay has produced multiple assay endpoints where this one serves a signaling function. To generalize the intended target to other relatable targets, this assay endpoint is annotated to the nuclear receptor intended target family, where the subfamily is steroidal.
# The xCELLigence system Multi-E-Plate stations were used to measure the time-dependent response to chemicals. Each compound was tested in an eight-point, 1:4 serial dilution series starting at a maximum final concentration of 100 uM. A maximum starting concentration of 0.5% DMSO was present in the 100 uM chemical samples and was diluted along with the test article dilution series. The screen was performed in biological duplicate using two separate, 96-well, E-Plates 96 for each dilution series (n = 2). Positive controls (MG132 and E2) and a negative control (assay media) were tested in quadruplicate on each testing plate. […] Reference compounds were tested with 8 concentrations with 1:5 serial dilutions. All screening was carried out by ACEA Biosciences, Inc. (San Diego, CA). T-47D cells purchased from ATCC were maintained in RPMI1640 media supplemented with 10% characterized fetal bovine serum (FBS). […] Cells were then detached and seeded in E-Plates 96 in assay medium. After overnight monitoring of growth once every hour, compounds were added to […] cells and remained in the medium until the end of the experiment. Cellular responses were then recorded once every 5 min for the first 5 h, and once every hour for an additional 100 h.
Compound,outcome,AC50
CC(C)C(=O)OCCc1ccccc1,inactive,–
C=CC(=O)NCOCCCC,inactive,–
C=CCCCCCCCCO,inactive,–
CC1(C)C(=O)N(CO)C(=O)N1CO,inactive,–
COC(=O)c1ccc(C(=O)OC)c(C(=O)OC)c1,inactive,–
O=C(O[C@@H]1Cc2c(O)cc(O)cc2O[C@@H]1c1cc(O)c(O)c(O)c1)c1cc(O)c(O)c(O)c1,inactive,–
CCCCOC(=O)CCC(C)=O,inactive,–
CC(C)[N+](C)(CCOC(=O)C1c2ccccc2Oc2ccccc21)C(C)C,inactive,–
CCCCCC1=CCCC1=O,–,0.106 µM (active)
Cc1cc(C)n(CO)n1,inactive,–
CC(C)CC(=O)OCc1ccccc1,inactive,–
CCN(CC)c1cccc(C)c1,inactive,–
C[N+](C)(C)CCCNS(=O)(=O)C(F)(F)C(F)(F)C(F)(F)C(F)(F)C(F)(F)C(F)(F)C(F)(F)C(F)(F)F,inactive,–
CC(Cl)COP(=O)(OCC(C)Cl)OCC(C)Cl (stereo not given),inactive,–
O=C(O)CC(C(=O)O)S(=O)(=O)O (stereo not given),inactive,–
CC1CC(=O)CC(C)(C)C1 (stereo not given),inactive,–
O=C(OCc1ccccc1)c1ccc(O)cc1,–,10.5 µM (active)
NNS(=O)(=O)c1ccc(Oc2ccc(S(=O)(=O)NN)cc2)cc1,inactive,–
CC(C)CCOCc1ccccc1,inactive,–
Cc1c(C(=O)c2c[nH]n(C)c2=O)ccc(S(C)(=O)=O)c1C1=NOCC1,inactive,–

Compound,outcome,AC50
C=CC(=O)O[C@H]1C[C@@H]2CC[C@@]1(C)C2(C)C,inactive,–
C=CCCCCCCCCOC(C)=O,inactive,–
O=C(O)C(F)(F)C(F)(F)C(F)(F)C(F)(F)C(=O)O,inactive,–
CC1=C(O)C(=O)C(C)O1 (stereo not given),inactive,–
Cc1ccc([N+](=O)[O-])cc1N,inactive,–
OCCCc1ccccc1,inactive,–
C1CNCCN1,inactive,–
N#CC1(N)CCCCC1,inactive,–
CCCCc1ccc(Cl)cc1,inactive,–
CC(C)c1cc(C(C)C)cc(C(C)C)c1,inactive,–
CCOC(=O)[C@H](O)[C@@H](O)C(=O)OCC,inactive,–
CC(=O)c1ccc(S(=O)(=O)NC(=O)NC2CCCCC2)cc1,inactive,–
CC(CCC(=O)O)(c1ccc(O)cc1)c1ccc(O)cc1,–,13.4 µM (active)
C=CC(=O)OCCCCCCCCCC,inactive,–
C=C(C)C(=O)OCC(O)COc1ccc(C(C)(C)c2ccc(OCC(O)COC(=O)C(=C)C)cc2)cc1 (stereo not given),inactive,–
COC(=O)C=Cc1ccccc1,inactive,–
C[Si](C)(C)N[Si](C)(C)C,inactive,–
CCCCCCCCCC(C)=O,inactive,–
CCC(C)(O)CCCC(C)C (stereo not given),inactive,–
O=C1CCCCC1C1CCCCC1 (stereo not given),inactive,–
